Nrf2 inh: inhibitors of Nrf2 signaling; A549 ARE-Fluc reporter, luciferase luminescence, 18-24 h; Potency, µM (titrated, usually from 46 µM), for the others: at the highest dose activity change, negative = inhibition, usual class: inhibitors; 360,000 compounds, 2.1% hits; AID 504444; further: on the % scale 0 is the no-effect control and ±100 the full control effect; nearly all actives have a fitted effect of over 60% in size
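Nrf2 activity is the BugLite luminescence, read 15 min after reagent at room temperature, following CellTiter-Fluor cytotoxicity readout (30 min, 37C). Compound titrations were applied for 18-24 h to 5000 A549 ARE_Fluc cells/well in 5% FBS OPTI-MEM.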
A549 viability: counter-screen for Nrf2 inhibitors: cytotoxicity in A549 cells | AID 504648 | Potency, µM (series often up to 46 µM), for inactives: top-dose activity change, negative = cytotoxicity, actives largely listed as inhibitors | A549 ARE-Fluc cells, CellTiter-Fluor viability, 18-24 h | 390,000 compounds, 0.16% hits; further: on the % scale 0 is the no-effect control and ±100 the full control effect
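A549 ARE_Fluc cells in 5% FBS OPTI-MEM were exposed to compounds in concentration-response for 18-24 h at 37 deg C. Viability was read by CellTiter-Fluor fluorescence (Ex 405/Em 525) after 30 min, before the luciferase read.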
TGFb inhibitor: blocks TGF-b signaling; Potency, µM (highest dose often 46.1 µM), inactives show at the highest dose activity, negative = inhibition, actives largely listed as inhibitors; HepG2 CAGA-GFP TGF-b/SMAD3 reporter, GFP fluorescence, 18 h; TGF-beta stimulated, 500 pg/mL final; 410,000 compounds, 1.2% hits; AID 588855; further: on the % scale 0 is the no-effect control and ±100 the full control effect; nearly all actives have a fitted effect of over 65% in size
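Inhibition of TGF-beta-driven CAGA-GFP reporter expression in HEPG2 cells is measured by cellular GFP fluorescence after 18 h stimulation with 500 pg/mL recombinant TGF-beta in 1% FBS medium at 37 degrees C.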
HepG2 tox: kills HepG2 cells in TGF-b inhibitor counter-screen. HepG2 CAGA-GFP viability, ATP luminescence, 18 h. Potency, µM (titrated, usually from 46.1 µM), inactives show at the highest dose activity change, negative = cytotoxicity, usual class: cytotoxic. 410,000 compounds, 0.76% hits
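CellTiter-Glo luminescence gave cytotoxicity after 18 hours at 37 degrees C. The cells were HepG2 CAGA-GFP in 1% FBS DMEM, stimulated with 500 pg/mL TGF-beta after compound addition. %Activity was normalised to no-cell wells (complete cell-killing) and DMSO (no toxicity), and curves were fitted and classified.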
Nrf2 activator: activates Nrf2 signaling; AREc32 ARE-luciferase reporter (MCF7-derived line), luminescence, 24 h; 410,000 compounds, 0.31% hits; AID 624171; Potency, µM (highest dose often 46.1 µM), inactives show at the top dose activation, hits mostly activators; further: % of control where 0% means no effect; nearly all actives have a fitted effect of over 65% in size
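AREc32_Fluc, 1000 cells/well, OPTI-MEM + 5% FBS, o/n 37 deg C 5% CO2; 23 nL cpd by pin tool, 24 hr; Steady-Glo 30 min RT, luminescence.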
* marks the source's active call; other numbers are inactive results; ? = inconclusive; . = not tested or not shown; [ ] = another dose, or the depositor's remark. A selection: hits, their analogues and other compounds. The true share with any hit is near 3.6%. The call rests on the fitted dose curve; in most records, active means well fitted curve in the direction sought with a large enough effect; inconclusive means small, poorly fitted or top-dose-only effect, or another doubt; inactive means no such curve, though single readings can be large; an effect the other way counts as inactive or inconclusive. Potency means the concentration at half of the fitted maximal effect.

SMILES	Nrf2 inh	A549 viability	TGFb inhibitor	HepG2 tox	Nrf2 activator
[2H]c1c([2H])c([2H])c(C(=O)c2sc(N3CCCCCC3)nc2-c2ccccc2)c([2H])c1[2H]	.	-3.4%	14.1µM*	2.7%	-0.5%
COc1ccc(-n2nnnc2SCc2nc3ccccc3s2)cc1	?	-4.0%	0.0%	8.2%	?
Cc1cccc(N2CCN(C(=O)CCC(=O)N3CC(C)Oc4ccccc43)CC2)c1C (configuration not stated)	18.4µM*	-0.3%	-15.0%	-29.0%	2.1%
CC(=O)c1ccc(S(=O)(=O)N2CCN(C(=O)c3ccc(-n4nc(C)c(Cl)c4C)cc3)CC2)cc1	25.9µM*	-0.4%	-22.4%	-25.8%	0.0%
CC1CCCCN1c1nc(-c2ccncc2)nc2ccccc12 (configuration not stated)	?	6.2%	0.0%	-68.6%	0.5%
CCC1(c2ccccc2)SCC(c2ccccc2)=NC1=O (configuration not stated)	18.4µM*	-1.5%	-7.7%	-3.3%	-0.1%
CCc1ccc2[nH]c(=O)c(C3C(C#N)=C(N)Oc4c3ccc3cccnc43)cc2c1 (configuration not stated)	14.6µM*	?	?	-4.4%	-0.4%
CCNC(=O)c1cc(S(=O)(=O)N(C)C)c(Cl)cc1Cl	-18.5%	0.8%	18.9%	-6.8%	-0.7%
CC(=O)c1sc(Nc2nc3ccc(F)cc3s2)nc1C	8.9%	-3.1%	?	-34.9%	8.9%
Fc1ccc(N2CCN(c3ncnc4c3nnn4Cc3ccccc3Cl)CC2)cc1	13µM*	2.1%	0.7%	8.0%	-0.9%
CCCCCCCC[n+]1cccc2c3ccccc3ccc21	?	-7.2%	1.41µM*	-9.7%	-0.5%
O=C(CSc1ncnc2ccccc12)Nc1cccc(S(=O)(=O)N2CCOCC2)c1	16.4µM*	-9.5%	-24.0%	25.5%	15.3%
CN1CCN(C(=S)c2ccc(OCC(=O)Nc3cccc(C(F)(F)F)c3)cc2)CC1	14.6µM*	-8.7%	-45.3%	-30.7%	3.5%
O=C(NNC(=O)c1ccc(Oc2cc(Cl)cc(Cl)c2)o1)c1ccccc1	-1.4%	1.7%	20µM*	-84.1%	3.9%
N=c1ccccn1CC(O)COc1ccccc1 (configuration not stated)	.	3.9%	-0.6%	9.8%	0.1%
CCOC(=O)c1cc(-c2ccc(C)cc2)n(CCC(=O)Nc2ccc(C(C)C)cc2)c1C	?	-17.0%	?	-11.7%	0.2%
CC1CCCN(S(=O)(=O)c2ccc(C(=O)Nc3ccccc3-c3nc4ccccc4[nH]3)cc2)C1 (configuration not stated)	3.8%	2.4%	-9.6%	-5.0%	0.3%
CO/N=C/c1ccc(OC)c(Oc2nc(OC)cc(OC)n2)c1	?	2.2%	-1.0%	0.7%	-0.5%
CCN(CC)c1nc(C)c2c(c1C#N)CC(C)(C)OC2	.	-0.5%	0.0%	3.7%	0.1%
CC(C)(O)c1cc2ccc(C#Cc3ccsc3)cc2c(=O)o1	14.1%	0.7%	-7.2%	-29.4%	5.01µM*
Oc1cccc2ccc(/C=C/c3ccccc3Cl)nc12	27.7%	11.7%	?	-23.9%	?
CCCCOC(=O)/C=C\C(=O)NC(N)=O	-11.7%	-2.9%	?	-22.0%	15.8µM*
Cc1ccccc1NC(=O)Cc1c[nH]c2ccccc12	-24.3%	0.0%	12.3%	1.0%	5.3%
CCOC(=O)N1CCN(S(=O)(=O)c2ccc(C(=O)NNc3nc4cc(C)cc(C)c4s3)cc2)CC1	3.66µM*	?	?	-28.1%	-0.1%
Cn1cnnc1SCc1ccc(C(=O)O)cc1	6.7%	-1.7%	?	10.5%	-0.7%
SMILES	Nrf2 inh	A549 viability	TGFb inhibitor	HepG2 tox	Nrf2 activator
Nn1c(Nc2ccccc2)nc2sc3c(c2c1=O)CCC3	16.4µM*	-12.7%	-12.6%	-29.1%	4.2%
COc1ccc(CNc2ncc(-c3ccc(F)cc3)n2C)c2ccccc12	20.6µM*	-0.4%	?	-43.0%	-1.9%
CCN(CC)S(=O)(=O)c1ccc(Cl)c(NC2=NCCCCC2)c1	-1.6%	-1.1%	16.4%	-2.4%	-0.4%
Cc1ccccc1NC(=O)NC1(C(=O)NCCCN2CCOCC2)CCCCC1	-0.2%	-4.0%	-0.7%	-11.7%	-0.6%
O=c1[nH]nc(SCCS(=O)(=O)c2ccc(F)cc2)n1-c1ccc2c(c1)OCCO2	13.8%	-12.0%	-8.6%	22.2%	12.6µM*
O=C(NCc1cccnc1)C1CCN(Cc2cc3ccccc3n2Cc2ccccc2)CC1	.	-7.7%	?	-55.1%	10.0%
COc1ccc(Nc2nc(N)c(C(=O)c3ccc(F)cc3)s2)cc1	15.2%	-1.5%	-21.5%	-5.5%	-0.2%
COc1ccc(NC(=O)Nc2nnc(-c3ccccc3F)s2)cc1	?	-4.7%	7.1%	8.9%	?
O=C(CCC(=O)OCC(F)(F)C(F)F)Nc1ccc(Cl)cc1	1.0%	.	0.0%	-1.6%	0.0%
CC12CCC(=O)C=C1CCC1C2CCC2(C)C1CCC2(O)C(=O)CO (configuration not stated)	?	-15.1%	3.0%	-5.3%	-0.3%
COc1ccc(CNC(=O)C2CCCN(S(=O)(=O)N(C)c3ccc(F)cc3)C2)cc1OC (configuration not stated)	23.1µM*	-2.8%	?	-27.3%	0.3%
O=C(Nc1cccn(Cc2cccc(F)c2)c1=O)NC1CCCCC1	-15.1%	-0.1%	-26.2%	-13.2%	4.9%
COc1cccc(COC(=O)C2CCN(S(=O)(=O)c3ccc(F)cc3)CC2)c1OC	10.1%	-7.0%	0.0%	-4.6%	-0.3%
CCOc1ccc(Nc2nc(N)c(C(=O)c3ccccc3Cl)s2)cc1	-25.3%	-27.8%	3.55µM*	-45.6%	-3.7%
CCOc1cc(/C=N/NC(N)=O)cc(Br)c1OCC(=O)Nc1cccc2ccccc12	-4.8%	-15.3%	17.0%	11.2µM*	2.2%
COc1cc(NS(=O)(=O)c2cc(Br)cc3c2N(C(=O)C2CC2)CC3)cc(OC)c1	.	?	2.24µM*	-22.6%	-0.4%
CCc1ccc(NC(=O)CSc2nc3n[nH]c(C)c3c(=N)n2-c2ccccc2C)cc1	.	?	?	15.8µM*	-1.3%
Cc1cc(OCCCCCNCCO)cc(C)c1Cl	15.2%	-4.4%	?	11.2µM*	2.9%
COc1ccccc1N(CC(=O)NCCSCc1ccccc1)S(=O)(=O)c1ccccc1	.	.	-7.9%	-32.3%	-0.6%
COc1ccc(CNC(=O)c2sc3nc4n(c(=O)c3c2C)CCC4)cc1	-15.3%	1.6%	8.6%	16.2%	-0.3%
CC(=NNc1nc2ccccc2s1)c1ccncn1	?	?	?	-24.8%	?
Oc1c(C(c2ccccn2)N2CCC(Cc3ccccc3)CC2)cc(Cl)c2cccnc12 (configuration not stated)	?	?	15.8µM*	-47.6%	13.0%

Screening data from PubChem BioAssay.
